# rCAG RNA binder = r(CAG) repeat RNA binding | TO-PRO-1 dye displacement fluorescence | inhibition, % at 3 µM | 370,000 compounds, 1.3% hits | AID 651821;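 active = inhibition above the plate cutoff, the mean of all test compounds on that plate plus 3 SD, cut at about 35% in these data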;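 note: 0% = DMSO alone and 100% = 100 µM mitoxantrone as full dye displacement; higher means more dye released from RNA so lower well fluorescence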
# ZTA counter = blocks Epstein-Barr virus ZTA, an EBNA-1 counter-screen. P03206. ZTA-DNA binding, fluorescence polarization. inhibition, % at 11 µM. 320,000 compounds, 0.15% hits. AID 2234; in the data active = inhibition above about 33%
# Target sequence (P03206 whole entry, looked up): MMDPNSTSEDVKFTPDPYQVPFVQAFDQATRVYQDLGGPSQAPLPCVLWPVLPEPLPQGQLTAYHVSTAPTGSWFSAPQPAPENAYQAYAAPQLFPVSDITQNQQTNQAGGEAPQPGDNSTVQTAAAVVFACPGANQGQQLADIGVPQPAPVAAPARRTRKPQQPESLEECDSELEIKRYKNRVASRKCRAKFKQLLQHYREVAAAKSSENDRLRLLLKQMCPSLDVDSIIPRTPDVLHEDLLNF
# PAFAH1B2 inh = blocks human PAF acetylhydrolase 1b catalytic subunit 2. P68402. recombinant PAFAH1B2, FP-rhodamine activity probe, fluorescence polarization. AID 492953. inhibition, % at 3.39 µM. 340,000 compounds, 1.2% hits;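 active = inhibition above the mean of all tested compounds plus 3 SD, cut at about 24% in these data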;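 note: 0% = enzyme with DMSO and 100% = wells lacking PAFAH1B2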
# Target sequence (P68402 whole entry, looked up): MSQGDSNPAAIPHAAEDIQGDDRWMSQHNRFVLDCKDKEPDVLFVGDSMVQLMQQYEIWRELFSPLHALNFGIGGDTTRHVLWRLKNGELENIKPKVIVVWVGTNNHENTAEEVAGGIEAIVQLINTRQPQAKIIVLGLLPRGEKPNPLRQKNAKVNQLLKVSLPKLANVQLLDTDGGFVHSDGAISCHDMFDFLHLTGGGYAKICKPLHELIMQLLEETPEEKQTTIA
# EBNA-1 inhibitor = blocks EBNA-1 binding to DNA | EBNA-1 DNA binding, fluorescence polarization | inhibition, % at 14.8 µM | 300,000 compounds, 0.34% hits; in the data active = inhibition above about 28%
# PAFAH2 inh = PAFAH2 (human) inhibition | inhibition, % at 3.39 µM | 340,000 compounds, 0.99% hits | recombinant PAFAH2, FP-rhodamine activity probe, fluorescence polarization;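 active = inhibition above the mean over all tested compounds plus 3 SD, cut at about 30% in these data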;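 note: inhibitors block probe labeling of enzyme so polarization drops; 0% = enzyme with DMSO and 100% = wells lacking PAFAH2 protein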
# PAFAH1B3 FP inh = PAFAH1B3 (human) inhibition | inhibition, % at 3.39 µM | 340,000 compounds, 0.28% hits | recombinant PAFAH1B3, FP-rhodamine probe, fluorescence polarization | Q15102;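 active = inhibition above the screen-wide average of all tested compounds plus 3 SD, cut at about 25% in these data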;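 note: 0% = enzyme with DMSO only and 100% = wells lacking PAFAH1B3 protein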
# rCAG bind conf = r(CAG) RNA repeat binding, confirmation; inhibition, % at 3 µM; 4,300 compounds, 70% hits; shares compounds with rCAG RNA binder; TO-PRO-1 dye displacement fluorescence; AID 652065;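 active = inhibition above a per-plate cutoff, the mean inhibition of sample wells plus 3 SD, cut at about 35% in these data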;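 note: loss of TO-PRO-1 fluorescence as compound displaces dye from 1x1 AA loop RNA; 0% = DMSO only wells and 100% = 100 µM mitoxantrone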
# DNA CAG counter = disrupts DNA CAG TO-PRO-1 complex, flagging rCAG hits; AID 652068; inhibition, % at 3 µM; d(CAG) DNA oligo TO-PRO-1 dye displacement, fluorescence; 4,300 compounds, 94% hits; shares compounds with rCAG RNA binder;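 active = inhibition above its plate's cutoff, the mean test-well inhibition plus 3 SD, cut at about 4.8% in these data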;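 note: 0% = DNA dye mix with DMSO and 100% = 100 µM mitoxantrone; hits displace the dye from DNA and so lower well fluorescence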
# dCAG dye DR = DNA CAG dye complex inhibition, dose response counter-screen; shares compounds with rCAG RNA binder; DNA CAG/GTC duplex TO-PRO-1 dye displacement fluorescence; IC50, µM; 250 compounds, 20% hits; in the data active = IC50 below about 10 µM
# The depositor's hits bear a star; i = inactive; / = no result shown. This is a sample that favours compounds with a hit; in the whole collection about 2.9% have one here.
SMILES,rCAG RNA binder,ZTA counter,PAFAH1B2 inh,EBNA-1 inhibitor,PAFAH2 inh,PAFAH1B3 FP inh,rCAG bind conf,DNA CAG counter,others
COC(=O)C1CN(Cc2ccccc2)CCS(=O)(=O)N1Cc1cn(Cc2ccc(Cl)cc2)nn1 (stereo not drawn),4,/,/,/,/,/,/,/,
Cc1cc(NS(=O)(=O)c2ccc(NC(=O)CSc3nc4sc(C)c(C)c4c(=O)n3Cc3ccco3)cc2)nc(C)n1,68*,/,/,/,/,/,63*,27*,
Cc1cc(NS(=O)(=O)c2ccc(NC(=O)Nc3cccc(C(F)(F)F)c3)cc2)no1,50*,15,1,11,-21,0,53*,20*,
O=C1CC(Nc2ccc(N3CCOCC3)cc2)C(=O)N1Cc1ccccc1 (stereo not drawn),35*,11,2,8,25,3,8,6.9*,
COc1cc(C2OC(=O)c3ccccc3S2)cc(OC)c1OC (stereo not drawn),7,-5,2,7,6,7,/,/,
O=c1oc(-c2cccs2)nc2ccc(Br)cc12,23,1,3,1,18,4,/,/,
Cc1ccc(S(=O)(=O)NC(=O)COc2cc(C)ccc2C(C)C)cc1,36*,-9,9,5,-1,13,18,3,
C#CCOCCOCCOCCNc1nc(N2CCN(C(=O)[C@H]([C@@H](C)CC)n3cc(CCCN=C(N)N)nn3)CC2)nc(N2CCN(C(=O)[C@H](CCCCN)n3cc(CCCC)nn3)CC2)n1,13,-14,2,-2,4,-2,/,/,
O=[N+]([O-])c1cccc(NC(=S)Nc2nc(-c3ccccc3Cl)cs2)c1,39*,-6,8,-7,-37,8,36*,28*,
CCCCNC(=O)c1onc(CSc2ccc(C(C)C)cc2)c1C(=O)O,51*,15,14,11,18,0,48*,11*,
Cc1ccc(-c2[nH]c(-c3ccc(C(=O)O)cc3)nc2-c2ccccc2)cc1,70*,12,6,7,2,1,58*,18*,
Cc1cc(C(C#N)c2ccc(Cl)cc2)c(Cl)cc1NC(=O)c1cc(I)cc(I)c1O (stereo not drawn),73*,-8,11,18,13,11,93*,78*,
CCc1cc(=O)oc2cc(C)cc(OCC(=O)NC(Cc3c[nH]c4ccc(O)cc34)C(=O)O)c12 (stereo not drawn),6,-5,-2,8,-3,-1,/,/,
CC(=O)N1C[C@@H](c2c[nH]c3ccccc23)C=C[C@H]1C(=O)NS(=O)(=O)c1ccc(C)cc1,18,/,/,/,/,/,/,/,
CCN(C(=O)[C@@H](C)[C@@H](O)c1ccc2ccccc2c1)c1ccccc1,0,/,/,/,/,/,/,/,
O=C(Nc1ccc(S(=O)(=O)Nc2nccs2)cc1)c1cc(-c2ccccc2Cl)nc2ccccc12,76*,-16,3,0,-2,10,77*,41*,
Cc1ccc(Cn2cc(CN3[C@H](c4ccccc4)COc4cc(Br)ccc4S3(=O)=O)nn2)cc1,66*,/,/,/,/,/,51*,19*,
O=C(N=C1N(Cc2ccccc2)[C@@H](Cc2ccccc2)[C@]2(C=C3CCCCC3n3c(=O)n(-c4ccccc4)c(=O)n32)N1C(=O)OCc1ccccc1)c1ccccc1 (stereo partly drawn),15,/,/,/,/,/,/,/,
O=[N+]([O-])c1ccccc1N/N=C\c1ccccc1Cl,-1,-10,-5,-2,-4,-7,/,/,
COc1ccc(CN2C(=O)CN(S(C)(=O)=O)CC2(C)C(=O)Nc2c(C)cccc2C)cc1OC (stereo not drawn),3,/,/,/,/,/,/,/,
CCc1nnc(NC(=O)c2cc(-c3ccco3)nc3ccccc23)s1,36*,11,0,5,4,10,23,16*,
O=C(O)c1cc(OCc2ccccc2)cc(OCc2ccccc2)c1,43*,2,29*,7,12,2,40*,8.0*,
COC(=O)[C@]12C[C@H](CC(=O)N3CCC(c4ccccc4)CC3)C(=O)N(Cc3ccco3)C1=C[C@H](C(C)(C)C)O[C@@H]2C,3,/,/,/,/,/,/,/,
Cc1ccc(NC(=S)N(Cc2cccc(Br)c2)CC2CCC(C(=O)O)CC2)cc1Cl (stereo not drawn),44*,-18,13,-11,5,14,60*,21*,dCAG dye DR=i
Cn1c(N)c(C(=O)N/N=C/c2ccccc2)sc1=S,43*,-9,5,10,5,12,21,7.8*,
SMILES,rCAG RNA binder,ZTA counter,PAFAH1B2 inh,EBNA-1 inhibitor,PAFAH2 inh,PAFAH1B3 FP inh,rCAG bind conf,DNA CAG counter,others
O=C1CSC(=S)N1c1ccc(F)c(Cl)c1,-5,-12,-5,-5,-9,-11,/,/,
CSC[C@H](NC(=O)COc1cc2c(c3oc(=O)cc(C)c13)CCC(C)(C)O2)C(=O)O,15,1,9,3,1,4,/,/,
Cc1cc(=O)oc2c3c(cc(OCC(=O)Nc4cccnc4)c12)OC(C)(C)CC3,1,0,2,-2,12,4,/,/,
CCOC(=O)C1CCCN(S(=O)(=O)c2cc3c(cc2Br)CCN3C(=O)CC)C1 (stereo not drawn),3,/,/,/,/,/,/,/,
CCCS(=O)(=O)c1c(S(=O)(=O)CCC)c2c(N)cccn2c1C(=O)c1ccc(Br)cc1,52*,1,4,-13,3,13,21,11*,
CCC(CC)(CC(=O)Nc1cccc(/C=C/c2nc(C3CCC3)cs2)c1)C(=O)O,46*,/,/,/,/,/,55*,18*,
Cc1noc(C)c1CSCC(=O)Nc1nc2c(F)cc(F)cc2s1,36*,-5,0,/,29,1,29,18*,
O=C(Nc1cc(S(=O)(=O)N2CCCC2)ccc1Cl)C1=COCCO1,-2,-10,4,-11,-5,2,/,/,
CC(=O)Nc1ccc(NC(=O)CC23CC4CC(CC(C4)C2)C3)cc1,1,-15,10,-6,13,9,/,/,
COc1ccccc1-n1c(SCC(=O)Nc2ccc(Br)cc2)nc(O)cc1=O,42*,-12,-3,13,0,1,17,7.5*,
CCc1ccc(-n2c(=S)sc3c(=O)n(-c4ccccc4)c(SCC(=O)O)nc32)cc1,41*,0,5,8,7,6,32,6.9*,
COc1ccc(C(=O)c2ccc(OC)c(OC)c2)cc1OC,-4,4,7,-2,-9,4,/,/,
O=C(Nc1ccc(Cl)c(Cl)c1)Nc1ccccc1NS(=O)(=O)c1cccs1,42*,10,10,17,8,8,33,9.4*,
O=C(O)CC/C(=C\c1ccccc1[N+](=O)[O-])c1nc2ccccc2s1,19,0,3,11,1,2,/,/,
